Measured values reported in PubChem BioAssay (NCATS).
“And” between values parts separate entries of the source, which are not always exact repeats. Identical values can stand only once. Inconclusive results are not listed. The source made the active and inactive calls. Unless noted, calls come from the whole dose curve; as a rule, active = well fitted curve in the direction sought with a large enough effect; inconclusive = small, poorly fitted or top-dose-only effect, or another doubt; inactive = no such curve, though single readings can be large; an effect the other way counts as inactive or inconclusive.

Key:
[1] = biological target: Glucocorticoid receptor (Homo sapiens) (UniProt P04150); experiment: qHTS assay for small molecule antagonists of glucocorticoid receptor signaling (AID 588533; active = well fitted inhibition curve with a large enough effect in the signal ratio, with a control signal flat, not every such curve was filed as active; the % refers to the signal ratio;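 note: cells stimulated with 2 nM dexamethasone as agonist; % is set by controls: 0 for no effect and ±100 for the full control effect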)
Chain of Glucocorticoid receptor (Homo sapiens) (P04150 whole entry, looked up): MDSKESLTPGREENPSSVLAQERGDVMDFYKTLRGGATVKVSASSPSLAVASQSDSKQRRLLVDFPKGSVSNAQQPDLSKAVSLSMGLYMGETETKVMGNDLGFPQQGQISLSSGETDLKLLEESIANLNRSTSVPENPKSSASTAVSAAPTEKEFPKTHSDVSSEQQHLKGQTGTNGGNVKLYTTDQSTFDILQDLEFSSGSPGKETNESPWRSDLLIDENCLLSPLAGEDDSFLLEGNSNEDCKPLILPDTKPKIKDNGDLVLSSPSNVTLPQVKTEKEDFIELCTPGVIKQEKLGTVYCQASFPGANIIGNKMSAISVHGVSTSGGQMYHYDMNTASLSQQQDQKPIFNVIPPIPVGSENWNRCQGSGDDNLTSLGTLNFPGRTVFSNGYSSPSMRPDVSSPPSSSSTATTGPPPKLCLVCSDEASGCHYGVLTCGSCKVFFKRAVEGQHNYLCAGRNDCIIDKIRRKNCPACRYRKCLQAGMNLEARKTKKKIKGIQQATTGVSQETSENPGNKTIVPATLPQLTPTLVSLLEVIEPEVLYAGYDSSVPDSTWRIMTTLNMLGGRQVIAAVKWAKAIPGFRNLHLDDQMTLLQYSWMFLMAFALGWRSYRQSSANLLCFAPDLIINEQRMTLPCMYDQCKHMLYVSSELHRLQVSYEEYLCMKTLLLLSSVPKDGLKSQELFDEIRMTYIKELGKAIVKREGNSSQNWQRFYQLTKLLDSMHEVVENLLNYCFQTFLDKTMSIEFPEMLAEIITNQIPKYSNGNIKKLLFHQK
Method in brief: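 Antagonist-mode qHTS: compound titrations added to GRE-bla HeLa cells, then dexamethasone 2 nM final; 18 h, 37 C. CCF4 FRET fluorescence normalized to dexamethasone and DMSO; IC50 from Hill fit.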

[2] = qHTS assay for small molecule antagonists of peroxisome proliferator-activated receptor delta signaling (AID 588535; active = well fitted inhibition curve with a large enough effect in the signal ratio, with a control signal flat, not every such curve was filed as active; the % refers to the signal ratio;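 for max response: cells co-treated with a PPAR-delta agonist as stimulator during compound exposure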); details: HEK293T PPARd-UAS-bla, beta-lactamase FRET ratio, 18 h; 460 nm channel
Method in brief: (§1)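 HEK293T PPAR-delta-UAS-bla cells, 4000/well, 2% charcoal/dextran FBS; 5 h 37 C; cpd titration; 18 h 37 C; CCF4 2 h RT; FI 460/530 nm; Hill fit → IC50, efficacy.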

[3] = biological target: Peroxisome proliferator-activated receptor delta (Homo sapiens) (UniProt Q03181); experiment: as above
Chain of Peroxisome proliferator-activated receptor delta (Homo sapiens) (Q03181 whole entry, looked up): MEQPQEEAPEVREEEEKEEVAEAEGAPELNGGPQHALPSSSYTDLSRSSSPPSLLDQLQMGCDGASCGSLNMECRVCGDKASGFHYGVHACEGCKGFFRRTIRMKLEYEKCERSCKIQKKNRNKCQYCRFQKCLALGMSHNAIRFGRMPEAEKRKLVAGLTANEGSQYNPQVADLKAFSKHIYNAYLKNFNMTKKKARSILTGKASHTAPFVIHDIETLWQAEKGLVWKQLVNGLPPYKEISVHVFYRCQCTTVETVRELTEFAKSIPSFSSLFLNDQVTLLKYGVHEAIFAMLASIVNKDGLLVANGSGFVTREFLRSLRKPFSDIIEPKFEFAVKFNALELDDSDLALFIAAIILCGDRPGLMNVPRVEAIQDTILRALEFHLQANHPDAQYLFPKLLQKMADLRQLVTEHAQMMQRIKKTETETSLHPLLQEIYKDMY
Method in brief: as §1

[4] = biological target: Peroxisome proliferator-activated receptor gamma (Homo sapiens) (UniProt P37231); experiment: qHTS assay for small molecule agonists of peroxisome proliferator-activated receptor gamma signaling (AID 588536; active = well fitted curve in the direction sought with a large enough effect in the signal ratio, with a control signal flat, not every such curve was filed as active; the % refers to the signal ratio;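 note: 0% = DMSO basal wells and 100% = rosiglitazone at 2 µM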)
Chain of Peroxisome proliferator-activated receptor gamma (Homo sapiens) (P37231 whole entry, looked up): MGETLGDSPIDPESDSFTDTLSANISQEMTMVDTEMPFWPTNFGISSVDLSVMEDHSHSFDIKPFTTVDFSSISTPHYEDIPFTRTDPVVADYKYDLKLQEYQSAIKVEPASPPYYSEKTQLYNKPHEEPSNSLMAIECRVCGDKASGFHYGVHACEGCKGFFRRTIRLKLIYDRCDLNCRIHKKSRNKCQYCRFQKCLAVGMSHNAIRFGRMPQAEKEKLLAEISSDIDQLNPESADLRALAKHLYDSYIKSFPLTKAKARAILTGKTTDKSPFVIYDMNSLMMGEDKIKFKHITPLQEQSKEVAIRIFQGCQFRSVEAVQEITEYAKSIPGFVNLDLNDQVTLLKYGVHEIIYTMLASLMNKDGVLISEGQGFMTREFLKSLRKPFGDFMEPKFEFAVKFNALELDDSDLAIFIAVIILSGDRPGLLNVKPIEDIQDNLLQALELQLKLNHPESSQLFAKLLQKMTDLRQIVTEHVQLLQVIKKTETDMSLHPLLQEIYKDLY
Method in brief: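 HEK293 UAS-bla reporter line, 1% charcoal/dextran FBS; titration, 16 h, 37 C; CCF4 loading 2 h RT; fluorescence 460/530 nm. Normalized to rosiglitazone 2 uM = 100%, DMSO = 0%.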

[5] = qHTS assay for small molecule agonists of retinoid X receptor alpha signaling (AID 588544; calls by dose curve;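 for activation: 0% = DMSO basal wells and 100% = reference agonist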); details: HEK293T RXRa-UAS-bla, beta-lactamase reporter, 18 h; 530 nm emission
[6] = biological target: Retinoic acid receptor RXR-alpha (Homo sapiens) (UniProt P19793); experiment: as above
Chain of Retinoic acid receptor RXR-alpha (Homo sapiens) (P19793 whole entry, looked up): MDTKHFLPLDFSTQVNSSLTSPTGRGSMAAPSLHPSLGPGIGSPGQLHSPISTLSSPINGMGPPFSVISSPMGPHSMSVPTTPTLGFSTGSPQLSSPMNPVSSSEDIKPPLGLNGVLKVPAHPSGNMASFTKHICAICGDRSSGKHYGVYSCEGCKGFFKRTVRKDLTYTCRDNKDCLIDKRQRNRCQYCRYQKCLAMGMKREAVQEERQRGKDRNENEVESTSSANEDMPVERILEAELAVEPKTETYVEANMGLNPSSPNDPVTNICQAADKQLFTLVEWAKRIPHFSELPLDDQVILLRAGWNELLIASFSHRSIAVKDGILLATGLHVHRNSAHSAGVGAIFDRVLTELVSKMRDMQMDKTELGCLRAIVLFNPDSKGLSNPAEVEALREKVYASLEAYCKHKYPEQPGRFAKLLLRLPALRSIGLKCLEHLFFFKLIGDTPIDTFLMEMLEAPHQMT

[7] = biological target: Thyroid hormone receptor beta (Homo sapiens) (UniProt P10828); experiment: qHTS assay for small molecule agonists of thyroid hormone receptor beta signaling (AID 588545; calls by dose curve)
Chain of Thyroid hormone receptor beta (Homo sapiens) (P10828 whole entry, looked up): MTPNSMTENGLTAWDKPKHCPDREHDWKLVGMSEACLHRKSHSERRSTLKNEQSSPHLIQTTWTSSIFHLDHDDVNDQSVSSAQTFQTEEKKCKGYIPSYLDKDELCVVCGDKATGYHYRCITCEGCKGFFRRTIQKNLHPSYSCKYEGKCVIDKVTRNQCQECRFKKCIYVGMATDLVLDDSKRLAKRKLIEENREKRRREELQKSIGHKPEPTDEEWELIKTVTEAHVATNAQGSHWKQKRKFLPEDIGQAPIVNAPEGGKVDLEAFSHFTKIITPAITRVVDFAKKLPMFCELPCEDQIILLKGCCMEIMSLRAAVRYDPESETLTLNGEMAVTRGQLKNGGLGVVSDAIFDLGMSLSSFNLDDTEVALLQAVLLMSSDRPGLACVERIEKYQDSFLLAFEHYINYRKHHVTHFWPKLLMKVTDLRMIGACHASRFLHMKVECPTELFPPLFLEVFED
Method in brief: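 Cells (2500/well) were seeded, incubated 4 hrs at 37 C, dosed with a compound series, incubated 18 hrs, loaded with CCF4 dye for 2 hrs at RT, then read for fluorescence. Data were scaled between DMSO (0%) and 10 nM T3 (100%).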

[8] = qHTS assay for small molecule antagonists of retinoid X receptor alpha signaling (AID 588546; active = well fitted inhibition curve with a large enough effect in the signal ratio, with a control signal flat, not every such curve was filed as active; the % refers to the signal ratio;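 note: cells stimulated with 9-cis-retinoic acid as agonist; % is set by controls: 0 for no effect and ±100 for the full control effect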); details: HEK293T RXRa-UAS-bla, beta-lactamase ratio, antagonist mode; measured here: W530 green channel, cytotoxicity proxy
Method in brief: (§2)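 Beta-lactamase reporter inhibition, read as CCF4 fluorescence ratio (ex 405, em 460/530 nm) after 2 h at RT. HEK293T UAS-bla cells, 2500/well, were stimulated with 9-cis-RA at 500 or 100 nM final alongside test compound for 18 h at 37 C.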

[9] = biological target: Retinoic acid receptor RXR-alpha (Homo sapiens) (UniProt P19793); experiment: as above; details: HEK293T RXRa-UAS-bla, beta-lactamase ratio, antagonist mode
Method in brief: as §2

[10] = qHTS assay for small molecule activators of the p53 signaling pathway (AID 651743; active = well fitted activation curve with a large enough effect in the signal ratio, not every such curve was filed as active; the % refers to the signal ratio; note: series mostly up to about 92 µM; % of control where 0% means no effect); details: HCT-116 p53RE-bla, beta-lactamase FRET ratio, 16 h; activation: stronger effect = higher value
Method in brief: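 Read-out is fluorescence intensity from the LiveBLAzer B/G FRET substrate, added for 2 hours at room temperature after HCT-116 p53RE-bla cells had been incubated with compounds for 16 hours at 37 C.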

[11] = qHTS assay for environmental chemicals that activate the Aryl hydrocarbon Receptor (AhR) signaling pathway (AID 651777); details: 1A2-DRE human hepatoma cells, luciferase, 24 h; activation: stronger effect = higher value; note: % of control where 0% means no effect; nearly all actives have a fitted effect of over 15% in size
Method in brief: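 Quantitative HTS in stably transfected human liver-derived cells whose luciferase gene sits downstream of the CYP1A2 promoter and dioxin response element. After 24 hr exposure at 37 C, One-Glo luminescence was measured.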

[12] = biological target: Peroxisome proliferator-activated receptor alpha (Homo sapiens) (UniProt Q07869); experiment: qHTS assay for small molecule agonists of the peroxisome proliferator-activated receptor alpha (PPARalpha) signaling pathway (AID 651778); details: PathHunter PPARalpha complementation, chemiluminescence, 6 h; max response: stronger effect = higher value; note: % of control where 0% means no effect
Chain of Peroxisome proliferator-activated receptor alpha (Homo sapiens) (Q07869 whole entry, looked up): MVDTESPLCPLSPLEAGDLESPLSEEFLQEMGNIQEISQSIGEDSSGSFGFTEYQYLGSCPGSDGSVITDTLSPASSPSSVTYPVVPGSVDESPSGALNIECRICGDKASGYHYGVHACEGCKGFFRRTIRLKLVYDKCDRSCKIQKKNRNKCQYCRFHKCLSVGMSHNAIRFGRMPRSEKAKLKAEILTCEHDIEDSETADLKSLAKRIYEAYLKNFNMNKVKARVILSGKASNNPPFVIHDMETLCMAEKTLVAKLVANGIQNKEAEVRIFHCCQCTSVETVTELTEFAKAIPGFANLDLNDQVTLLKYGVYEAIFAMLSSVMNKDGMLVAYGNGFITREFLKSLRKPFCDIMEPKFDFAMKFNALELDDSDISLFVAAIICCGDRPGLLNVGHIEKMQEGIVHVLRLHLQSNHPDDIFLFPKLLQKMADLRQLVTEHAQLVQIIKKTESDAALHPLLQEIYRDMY
Method in brief: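 Chemiluminescence from complemented enzyme reported PPARalpha activation in cells after 6 hr of compound treatment at 37 C. The detection reagent was incubated for 60 min at room temperature, and compounds were scored as agonists.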

[13] = qHTS assay for small molecule agonists of the antioxidant response element (ARE) signaling pathway measured by Nrf2-dependant transcriptional activity (AID 720636; active = well fitted curve in the direction sought with a large enough effect in the repeat runs; an effect the other way counts as inactive or inconclusive; note: % of control where 0% means no effect)
Method in brief: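 Quantitative HTS format in HepG2 cells stably expressing an ARE-luciferase reporter; 16 hr compound treatment at 37 C, luciferase signal detected with ONE-Glo.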

[14] = qHTS assay for small molecule agonists of the antioxidant response element (ARE) signaling pathway measured by Nrf2-dependant transcriptional activity - cell viability counter screen (AID 720653; active = well fitted curve in the direction sought with a large enough effect in the repeat runs; an effect the other way counts as inactive or inconclusive; note: % is set by controls: 0 for no effect and ±100 for the full control effect); details: ARE-bla HepG2 viability, CellTiter-Glo ATP luminescence, 16 h; max response: stronger effect = lower value
Method in brief: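 Cytotoxicity counter screen: intracellular ATP quantified by CellTiter-Glo luminescence in the same ARE-bla HepG2 plates, after 16 h compound exposure and a 2 h beta-lactamase substrate step.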

[15] = qHTS assay for cell viability of HEK293 cells (AID 743288); details: ATP luminescence (CellTiter-Glo), 18 h; max response: stronger effect = lower value; note: % is set by controls: 0 for no effect and ±100 for the full control effect; nearly all actives have a fitted effect of over 50% in size
Method in brief: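 Parental HEK293 cells, 2,000 per well, preincubated at least 5 h at 37 C, then exposed to compounds in DMSO for 18 h at 37 C. Viability by CellTiter-Glo ATP luminescence after 30 min at room temperature.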

[16] = biological target: Nuclear receptor subfamily 1 group I member 2 (Rattus norvegicus) (UniProt Q9R1A7); experiment: qHTS assay for small molecule activators of the rat pregnane X receptor (rPXR) signaling pathway (AID 651751; call rule not given here; note: 0% is about no effect); details: rPXR reporter cells, luciferase (One-Glo), 24 h
Chain of Nuclear receptor subfamily 1 group I member 2 (Rattus norvegicus) (Q9R1A7 whole entry, looked up): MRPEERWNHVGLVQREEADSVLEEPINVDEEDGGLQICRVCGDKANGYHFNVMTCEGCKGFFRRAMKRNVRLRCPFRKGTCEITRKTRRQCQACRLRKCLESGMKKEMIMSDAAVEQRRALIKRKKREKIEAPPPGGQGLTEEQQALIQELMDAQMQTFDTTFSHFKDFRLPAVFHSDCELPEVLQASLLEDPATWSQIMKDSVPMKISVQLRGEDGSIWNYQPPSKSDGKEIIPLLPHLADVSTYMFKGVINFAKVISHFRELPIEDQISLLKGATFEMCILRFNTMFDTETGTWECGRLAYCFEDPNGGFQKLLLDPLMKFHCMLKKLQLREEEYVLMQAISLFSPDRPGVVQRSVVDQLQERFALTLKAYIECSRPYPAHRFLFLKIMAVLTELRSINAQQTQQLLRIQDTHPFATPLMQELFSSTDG

[17] = qHTS assay for small molecule activators of the human pregnane X receptor (PXR) signaling pathway (AID 720659; call rule not given here; note: 0% is about no effect)
[18] = biological target: Glucocorticoid receptor (Homo sapiens) (UniProt P04150); experiment: qHTS assay for small molecule agonists of glucocorticoid receptor signaling (AID 588532; active = well fitted curve in the direction sought with a large enough effect in the signal ratio, with a control signal flat; the % refers to the signal ratio;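 note: 100% = dexamethasone at 0.1 µM and 0% = DMSO only wells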); details: HeLa MMTV-bla, beta-lactamase ratio, agonist, 18 h; stronger effect = higher value; percent of dexamethasone control, DMSO zero
Method in brief: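 Quantitative HTS using CellSensor MMTV-bla HeLa cells in charcoal/dextran-treated serum; compounds tested up to 92 uM. After 18 h at 37 C, CCF4 dye reported reporter induction.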

[19] = biological target: Vitamin D3 receptor (Homo sapiens) (UniProt P11473); experiment: qHTS assay for small molecule agonists of vitamin D receptor signaling (AID 588543; calls by dose curve;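 note: 0% = DMSO basal and 100% = reference agonist control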)
Chain of Vitamin D3 receptor (Homo sapiens) (P11473 whole entry, looked up): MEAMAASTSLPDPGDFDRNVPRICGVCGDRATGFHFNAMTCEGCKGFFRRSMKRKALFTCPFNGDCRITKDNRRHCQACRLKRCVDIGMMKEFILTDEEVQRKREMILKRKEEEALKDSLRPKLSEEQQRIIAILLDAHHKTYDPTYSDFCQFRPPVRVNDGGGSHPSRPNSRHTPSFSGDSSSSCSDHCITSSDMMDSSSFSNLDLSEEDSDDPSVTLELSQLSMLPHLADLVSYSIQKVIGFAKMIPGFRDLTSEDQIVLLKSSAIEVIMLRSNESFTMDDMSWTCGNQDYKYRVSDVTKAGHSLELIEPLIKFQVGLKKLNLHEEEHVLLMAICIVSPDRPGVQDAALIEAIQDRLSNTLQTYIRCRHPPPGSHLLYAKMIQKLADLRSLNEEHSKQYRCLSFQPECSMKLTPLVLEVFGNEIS
Method in brief: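 VDR-UAS-bla HEK293T cells, 2000/well, 2% charcoal-stripped FBS; compound titration 16 h at 37 C; CCF4 beta-lactamase ratio read. Normalized to 50 nM 1-alpha,25-dihydroxyvitamin D3 (100%) and DMSO; Hill fit gives EC50, efficacy.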

[20] = qHTS assay for cell viability of the p53RE-bla HCT-116 cell line (AID 743292); note: % is set by controls: 0 for no effect and ±100 for the full control effect; nearly all actives have a fitted effect of over 55% in size
Method in brief: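 Viability of compound-treated p53RE-bla HCT-116 cells is taken from ATP-dependent luciferase luminescence. Treatment lasts 16 h at 37 C after a 5 h settling period; detection follows 30 min at room temperature.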

CCCCCCCCCCCCCCCCCC#N
-8.8%: max response [8]
-14.7%: max response [5]
inactive: Potency [1] | Potency [3] | outcome [4] | Potency [6] | Potency [7] | max response [9] -4.3% | activation [10] -6.64% | activation [11] 2.76% | max response [12] 3.6% | Potency [13] | max response [14] 11.9% | max response [15] -12.8% | max response [16] 2.15% | outcome [17]
1.68%: max response [2]

C=C(C)C(=O)OCC[N+](C)(C)C
8.9%: max response [2]
7.2%: max response [5]
inactive: activation [18] -7.03% | Potency [1] | Potency [3] | outcome [4] | outcome [19] | Potency [6] | Potency [7] | activation [10] 0.0876% | activation [11] -2.41% | max response [12] -2.12% | max response [14] 1.93% | max response [15] -15.2% | Potency [20] | max response [16] 0.4% | outcome [17]

CC1(C)C(=O)N(Br)C(=O)N1Br
-0.87%: max response [8]
-13.9%: max response [5]
-25.7%: max response [2]
inactive: activation [18] 5.17% | Potency [1] | Potency [3] | outcome [4] | outcome [19] | Potency [6] | Potency [7] | max response [9] -10.9% | activation [10] -3.66% | activation [11] 1.3% | max response [12] -2.02% | Potency [13] | max response [14] -10.4% | max response [15] -3.78% | Potency [20] | max response [16] -0.134% | outcome [17]

c1ccc2cc3ccccc3cc2c1
21.2%: max response [8]
inactive: activation [18] 13.3% | Potency [1] | outcome [4] | Potency [6] | Potency [7] | max response [9] -8.21% | activation [10] 7.64% | activation [11] 1.49% | max response [12] -0.274% | max response [14] -8% | max response [15] -2.63% | Potency [20] | max response [16] 4.65%
-12.9%: max response [5]

CCCCN(CCCC)CCCCCCN(CCCC)CCCC
6.65%: max response [2]
-14.8%: max response [5]
inactive: Potency [3] | outcome [4] | outcome [19] | Potency [6] | Potency [7] | activation [10] -4.69% | activation [11] 1.73% | max response [12] -0.567% | Potency [13] | max response [14] -9.43% | max response [15] -21.9% | max response [16] 4.27% | outcome [17]

COC(=O)C(C)Oc1ccc(Oc2ncc(C(F)(F)F)cc2Cl)cc1 (configuration not stated)
-16.8%: max response [2]
5.42%: max response [8]
inactive: Potency [3] | outcome [19] | Potency [7] | max response [9] -74.4% | activation [10] -4.64% | activation [11] 0.251% | max response [12] 0.508% | Potency [13] | max response [15] -21.9% | Potency [20] | max response [16] -3.2% | outcome [17]

CCCCOC(=O)[C@@H](C)Oc1ccc(Oc2ccc(C(F)(F)F)cn2)cc1
inactive: activation [18] -9.59% | Potency [1] | Potency [3] | outcome [4] | outcome [19] | Potency [6] | Potency [7] | max response [9] 9.28% and -16% | activation [10] -5.64% and -5.4% | activation [11] -0.836% and 0.498% | max response [12] -0.0053% and -0.638% | Potency [13] | max response [14] -10.9% and -13.9% | max response [15] -10% and -13.5% | Potency [20] | max response [16] -5.37% and -2.58%
-5.61% and -1.04%: max response [8]
-3.89% and -1%: max response [5]
35.2% and 48.6%: max response [2]

O=C(Cl)c1ccc(C(=O)Cl)cc1
inactive: Potency [1] | Potency [3] | outcome [19] | Potency [6] | Potency [7] | max response [9] 2.6% | activation [10] -0.615% | activation [11] -0.806% | max response [12] -0.543% | Potency [13] | max response [14] -8.12% | max response [15] -8.26% | Potency [20] | max response [16] -1.54% | outcome [17]
-9.41%: max response [2]
-14.3%: max response [8]
-3.06%: max response [5]

Cc1nn(C)c(Oc2ccccc2)c1/C=N/OCc1ccc(C(=O)OC(C)(C)C)cc1
inactive: activation [18] -3.9% | Potency [1] | Potency [6] | Potency [7] | activation [10] 9.47% | max response [12] 2.08% | Potency [20] | outcome [17]
-10.3%: max response [5]

C=C(C)C(=O)OCCCCCCCCCCCC
-6.86%: max response [8]
-11.6%: max response [5]
-35.9%: max response [2]
inactive: activation [18] -1.63% | Potency [1] | Potency [3] | outcome [4] | Potency [6] | Potency [7] | max response [9] 6.49% | activation [10] 1.89% | activation [11] 1.15% | max response [12] -1.38% | Potency [13] | max response [14] 11.2% | max response [15] -6.64% | Potency [20] | max response [16] 1.96% | outcome [17]

C[Si]1(C)O[Si](C)(C)O[Si](C)(C)O[Si](C)(C)O1
8.31%: max response [2]
inactive: Potency [3] | outcome [19] | Potency [7] | max response [9] 6.05% | activation [10] -2.06% | activation [11] -0.142% | max response [12] -0.153% | Potency [13] | max response [14] 2.58% | max response [15] 0.965% | max response [16] 3.43% | outcome [17]
1.41%: max response [8]
